An excerpt weighted towards active compounds, which were near 2.2% of everything screened.
Shn3 inh set2: reduces Shn3 3'UTR luciferase signal in osteoblasts | inhibition, % at 12.5 µM | 0.52% of 360,000 active | Clone20 osteoblast Shn3 3'UTR firefly luciferase, 24 h;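 active means mean inhibition of at least 75% with every replicate also reaching 75%; inconclusive means mean inhibition at least 75% but some replicate below; inactive means mean inhibition below 75%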;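 further: 0% = median of neutral control wells and 100% = pilot-screen positive control compound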
MITF TRPM1 inh: inhibitors of MITF-driven TRPM1 promoter in melanoma cells. 0.83% of 330,000 active. SK-MEL-5 TRPM1 promoter luciferase, 24 h. AID 488899. inhibition, % at 12.5 µM;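 active means mean inhibition across replicates of 60% or more, whatever share of single replicates reaches that level; inconclusive means some that reach 60%, reason not given; inactive means mean inhibition across replicates below 60%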
EWS-Fli block: inhibitors of EWS/Fli oncoprotein transcriptional activity. inhibition, % at 12.6 µM. A673 NR0B1-luciferase reporter, viability-normalised. 0.67% of 350,000 active;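 active means mean inhibition of at least 50% after viability correction, with every replicate also passing that limit; inconclusive means mean reaches 50% but only one of two replicates passes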;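 further: firefly luciferase signal divided by Alamar Blue viability fluorescence both relative to DMSO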
PAX8 reporter: lowers PAX8-driven luciferase in RMG-I cells. inhibition, % at 12.6 µM. 1.2% of 360,000 active. RMG-I TPO-luciferase reporter, SteadyGlo, 24 h. AID 652154;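 active means mean replicate inhibition at least 60% with every replicate also reaching 60%; inconclusive means only one of the two criteria is met; inactive means mean below 60% and not all replicates reaching 60%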;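 further: luciferase light reporting Pax8 driven TPO promoter activity; plate controls were median of neutral control wells for no effect and mitoxantrone controls for full effect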
LGR2 antag: Drosophila LGR2 receptor signaling inhibition; HEK293 LGR2, CRE-luciferase, bursicon-stimulated, 4 h; 0.35% of 380,000 active; inhibition, % at 9.99 µM;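 active means drop in luminescence signal, shown as inhibition above about 50% in the replicate tests, limit read from the data, passing the limit was not always enough; inconclusive means probably only some replicates passing the limit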;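 further: agonist challenge used bursicon conditioned medium at about half maximal strength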
EBV LMP1 NFkB: Epstein-Barr LMP1 NF-kappaB reporter inhibition | LMP1-induced NF-kappaB luciferase reporter cells, luminescence | inhibition, % at 12.5 µM | AID 504558 | 0.69% of 350,000 active; in the data active means inhibition above about 41%; inconclusive means no clear call, values can overlap the other calls;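 further: 0% = neutral control wells and 100% = reference inhibitor control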
An asterisk follows results filed as active; ? = inconclusive; . = no result given.

SMILES | Shn3 inh set2 | MITF TRPM1 inh | EWS-Fli block | PAX8 reporter | LGR2 antag | EBV LMP1 NFkB
C[C@H]1CCCCO[C@H](CN(C)Cc2ccc(C(F)(F)F)cc2)[C@@H](C)CN([C@@H](C)CO)C(=O)c2cc(NS(=O)(=O)c3ccccc3)ccc2O1 | . | . | 15 | 65* | 19 | .
O=[N+]([O-])c1ccc(SNc2ccccc2)c([N+](=O)[O-])c1 | -14 | -6 | 14 | 28 | -3 | 9
O=C1/C(=C/c2ccc(F)cc2)SC(=S)N1CC(=O)N1CCCCC1c1cccnc1 (stereo unspecified) | 2 | 7 | 6 | 70* | 0 | 13
C[C@H](CO)N1C[C@H](C)[C@H](CN(C)CC2CC2)Oc2ccc(NC(=O)c3ccncc3)cc2CC1=O | . | . | 3 | -19 | 12 | .
COc1ccc(NC(=O)CCOc2cc(C)ccc2C)cc1S(=O)(=O)N1CCCCC1 | 93* | 12 | 4 | -14 | . | 17
CC[C@H](C)[C@H]1O[C@]2(CC[C@@H]1C)C[C@@H]1C[C@@H](CC=C(C)[C@@H](O[C@H]3C[C@H](OC)[C@@H](O[C@H]4C[C@H](OC)[C@@H](O)[C@H](C)O4)[C@H](C)O3)[C@@H](C)C=CC=C3CO[C@@H]4[C@H](O)C(C)=C[C@@H](C(=O)O1)[C@]34O)O2 | 97* | 58 | . | . | . | 1
C[C@@H]1CCCCO[C@H](CN(C)Cc2ccc(Cl)c(Cl)c2)[C@@H](C)CN([C@H](C)CO)C(=O)c2cc(NC(=O)CCCCCC(=O)Nc3ccccc3N)ccc2O1 | . | . | 9 | 73* | 4 | .
CCC(=O)Nc1ccc2c(c1)C(=O)N(C)[C@@H]1CC[C@@H](CC(=O)NC3CCCC3)O[C@H]1CO2 | . | . | 1 | 1 | -1 | .
C[C@@H]1CN([C@H](C)CO)C(=O)c2cc(C#CCN(C)C)cnc2O[C@@H]1CN(C)C(=O)NC1CCCCC1 | . | . | -1 | -15 | 7 | .
CO[C@@H]1CN(C)C(=O)c2ccc(NC(=O)C3CCC3)cc2OC[C@H](C)N(C(=O)CN(C)C)C[C@@H]1C | . | . | -5 | -5 | 1 | .
N/C(=N\OC(=O)c1ccccc1Cl)c1ccccc1 | 5 | 3 | . | . | 60* | -43
CN(C)S(=O)(=O)c1ccc(-c2csc(N/N=C/c3ccco3)n2)cc1 | 34 | 72* | 9 | 49 | 102* | 25
CNC[C@@H]1OCCCC[C@H](C)Oc2ccc(NC(=O)Nc3ccc4c(c3)OCO4)cc2C(=O)N([C@H](C)CO)C[C@H]1C | . | . | -8 | -14 | -7 | .
N/C(=N\OC(=O)c1ccccc1Cl)c1ccc(Cl)cc1 | -20 | -42 | . | . | . | -61
CNC(=O)C[C@H]1CC[C@H]2[C@@H](COc3ccc(NC(=O)c4ccno4)cc3C(=O)N2C)O1 | . | . | 1 | -1 | 9 | .
C[C@H]1CN([C@@H](C)CO)C(=O)c2cccc(NC(=O)c3cnccn3)c2O[C@@H]1CN(C)S(=O)(=O)c1ccc(Cl)cc1 | . | . | -7 | . | -15 | .
C[C@H](CO)N1C[C@H](C)[C@@H](CN(C)C(=O)NC2CCCCC2)Oc2c(NS(=O)(=O)c3cn(C)cn3)cccc2C1=O | 1 | 0 | 0 | -14 | 13 | 50*
Nc1ccc(C(=O)N/N=C\c2cc(N=Nc3cccc4ccccc34)ccc2O)cc1 | 89* | 40 | . | 19 | . | 60*
C[C@H](CO)N1C[C@H](C)[C@@H](CN(C)C(=O)c2ccncc2)Oc2cc(-c3cccc(C#N)c3)ccc2S1(=O)=O | . | . | 5 | -11 | 0 | .
C[C@H]1CCCCO[C@H](CN(C)CC2CCCCC2)[C@@H](C)CN([C@@H](C)CO)C(=O)c2cc(NC(=O)NC3CCCCC3)ccc2O1 | . | . | -2 | 33 | -1 | .
Cc1ccc(NC(=S)NCc2cccs2)cc1 | 14 | 0 | . | . | . | 87*
COc1cccc(C(=O)Nc2nnc(SCC(=O)NC3CC3)s2)c1 | -41 | -13 | -45 | -2 | -8 | -2
COc1ccc(C(=O)N/N=C(\c2ccccc2)c2ccccn2)cc1 | 87* | 55 | -1 | 57 | . | 22
C[C@@H]1CCCCO[C@@H](CN(C)Cc2ccc(Cl)c(Cl)c2)[C@@H](C)CN([C@@H](C)CO)C(=O)c2cc(NC(=O)Nc3ccc(F)cc3)ccc2O1 | . | . | 9 | 57 | 2 | .
C[C@@H]1CN([C@H](C)CO)C(=O)Cc2cc(NC(=O)Cc3ccccc3)ccc2O[C@@H]1CN(C)Cc1ccc(-c2ccccc2)cc1 | . | . | 20 | 11 | 14 | .
SMILES | Shn3 inh set2 | MITF TRPM1 inh | EWS-Fli block | PAX8 reporter | LGR2 antag | EBV LMP1 NFkB
Cc1ccc(SC(C)c2nc(-c3ccccc3)no2)cc1 (stereo unspecified) | -4 | -21 | . | . | . | 59*
CCC(C)Sc1cc(-c2nc3ccc(C)cn3c2NCc2ccccc2)ccc1OC (stereo unspecified) | 97* | 53 | 8 | -1 | -1 | 14
CC(C)CC(=O)/C(=C/c1ccc(N(C)C)cc1)n1cncn1 | 23 | 11 | -1 | -6 | -1 | 4
CC(C)n1c(-c2ccc(N(C)C)cc2)nc2ccccc21 | -40 | -55 | . | . | . | -9
COC(=O)CSc1nnc([C@H](Cc2ccccc2)NC(=O)OC(C)(C)C)o1 | -23 | -3 | . | . | . | 2
COCCNC(=O)C[C@@H]1CC[C@H]2[C@H](COc3ccc(NC(=O)C4CCCC4)cc3C(=O)N2C)O1 | . | . | 1 | 7 | 1 | .
CN(C)CCN(Cc1ccc(Cl)cc1)c1ccccn1 | 24 | -1 | 4 | -9 | 11 | 52*
O=C(CSCc1nc2ccccc2[nH]1)Nc1ccccc1 | -3 | 28 | . | . | -17 | 59*
Nc1nnc(SCC(=O)Nc2ccc(N3CCOCC3)cc2)s1 | 91* | -5 | -24 | -4 | 1 | 5
C[C@H](CO)N1C[C@H](C)[C@@H](CN(C)Cc2ccc(C(F)(F)F)cc2)Oc2ccc(NS(=O)(=O)c3ccc(F)cc3)cc2CC1=O | . | . | 18 | 83* | 5 | .
CC(=O)N(Cc1ccc(F)cc1)c1cccc(C)c1C | 9 | 0 | 11 | 16 | 25 | 4
COc1ccc(CCNC(=O)Cn2nc(C)c3c(C)n(-c4ccccc4)nc3c2=O)c(OC)c1 | 6 | 11 | -5 | 12 | 8 | 8
N#Cc1ccc(-c2ccc(C3[C@H]4CNC[C@@H]3N4C(=O)NC3CCCCC3)cc2)cc1 (stereo partly specified) | . | . | 5 | 73* | -27 | .
COc1ccc(S(=O)(=O)N(C)C[C@H]2OCCCC[C@@H](C)Oc3ccc(NS(=O)(=O)c4c(C)noc4C)cc3C(=O)N([C@H](C)CO)C[C@H]2C)cc1 | . | . | 6 | 77* | 8 | .
O=C(NCCc1ccccc1F)c1ccc2c(c1)OCCO2 | ? | 88* | 90* | 110* | 102* | 85*
C[C@@H]1CN([C@@H](C)CO)C(=O)Cc2cc(NC(=O)CCC(F)(F)F)ccc2O[C@H]1CN(C)Cc1ccc(-c2ccccc2)cc1 | . | . | 33 | 100* | 42 | .

Screening data: PubChem BioAssay, Broad Institute
